Experimental findings from PubChem BioAssay are described below.

Active and inactive are the calls of the source.

The test system of assay [1] is Plasmodium falciparum Sir2 (PF13_0152, Sir2A). The assay can be described thus: Plasmodium falciparum Sir2A binding compounds – biochemical, small-molecule microarray, 635 nm fluorescence, primary screen (AID 1098).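 Note: score merges spot fluorescence intensity with its signal-to-noise ratio.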 Conditions: fluorescence 635 nm, higher = more signal.
Assay [2] in a line: probe aDKK1 binding to arrayed compounds – biochemical, biotinylated probe, 635/667 nm fluorescence, primary screen (AID 1099).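 Note: score merges 667nm spot fluorescence with signal to noise across triplicate slides.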 Conditions: small-molecule microarray, higher = more signal.
Assay [3] is described as follows: probe aCHRDL2 binding to arrayed compounds – biochemical, biotinylated probe, 635/667 nm fluorescence, primary screen (AID 1100). Conditions: small-molecule microarray, higher = more signal.
Assay [4] is described as follows: change in splice reporter luminescence, either direction, cell-based, HEK293, spliceosome inhibition project, primary screen (AID 1101).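 Note: HEK293 cells carrying a splicing-competent luciferase reporter gene; test concentration not given here.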 The conditions noted are these: HEK293 splicing luciferase reporter, 24 h, higher = more signal, called active from +8 up or from −8 down. (A reporter such as luciferase makes a cellular process visible.)
The target of assay [5] is Fibroblast growth factor 10 (Homo sapiens) (UniProt O15520). The assay can be described thus: compounds binding fibroblast growth factor 10 – biochemical, small-molecule microarray, 635 nm fluorescence, primary screen (AID 1102). The conditions noted are these: FGF10 binding, fluorescence 635 nm, higher = more signal.
The subject of assay [6] is glycogen synthase kinase-3 (GSK3A per assay name; protocol says GSK3B). The assay can be described thus: compounds binding glycogen synthase kinase-3 – biochemical, small-molecule microarray, 635 nm fluorescence, GSK3A, primary screen (AID 1103). Note: the record names both GSK3A and GSK3B. The conditions noted are these: fluorescence 635 nm, higher = more signal.
For assay [7], the target named is Epidermal growth factor receptor (Homo sapiens) (UniProt P00533). The assay can be described thus: compounds binding epidermal growth factor receptor – biochemical, small-molecule microarray, 635 nm fluorescence, primary screen (AID 1104).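 Note: score merges 667 nm emission intensity with spot signal to noise over triplicate slides.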 The conditions noted are these: EGFR binding, higher = more signal.
Assay [8] has as its target Follistatin-related protein 3 (Homo sapiens) (UniProt O95633). Kind of assay: compounds binding follistatin-related protein 3 – biochemical, small-molecule microarray, 635 nm fluorescence, primary screen (AID 1105).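 Note: score merges emission near 667 nm and signal to noise per printed spot across three slides.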 The conditions noted are these: FSTL3 binding, higher = more signal.
In assay [9] the target is Dickkopf-related protein 1 (Homo sapiens) (UniProt O94907). The assay can be described thus: small molecules binding DKK1 protein – biochemical, small-molecule microarray, 635 nm fluorescence scan, primary screen (AID 1106).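 Note: score merges emission near 667 nm with signal to noise over three replicate slides.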 Conditions: higher = more signal.
Assay [10] relates to Inhibin beta A chain (activin A). Kind of assay: small molecules binding activin A – biochemical, small-molecule microarray, 635 nm fluorescence scan, primary screen (AID 1107).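 Note: mouse activin A protein probed at 4.33 µg/mL on printed slides; score merges bound-protein fluorescence near 667 nm with spot signal-to-noise.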 Conditions: INHBA, higher = more signal.
Assay [11] relates to Human papillomavirus type 1a protein E7 (residues 44-93). The assay can be described thus: small molecules binding HPV E7 44-93 – biochemical, small-molecule microarray, residues 44-93, 635 nm fluorescence, primary screen (AID 1108).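 Note: E7 fragment applied at 1 µg/mL in TBST for 1 h at 4 C; score combines spot fluorescence with its signal to noise ratio.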 The conditions noted are these: fluorescence 635 nm, higher = more signal.
Assay [12] is described as follows: hepatitis C replication reporter changes, two-sided – Huh7 cells, luciferase reporter, HCV replication inhibitor project, primary screen (AID 1109).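 Note: huh7 hepatoma cells harbouring a luciferase neomycin HCV replicon reporter; luciferase luminescence as measure of HCV replicon replication; test concentration not given here.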 Conditions: Huh7 HCV replicon luciferase reporter, 48 h; higher = more signal.
For assay [13], the target named is Left-right determination factor 2 (Homo sapiens) (UniProt O00292). The assay can be described thus: small molecules binding LEFTY2 protein – biochemical, small-molecule microarray, 635 nm fluorescence scan, primary screen (AID 1110). The conditions noted are these: higher = more signal.
Assay [14] addresses Calmodulin-1 (Homo sapiens) (UniProt P0DP23). Kind of assay: small molecules binding calmodulin-1 with EGTA – biochemical, small-molecule microarray, Cy5-labelled CALM1, profiling panel (AID 1111).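 Note: labelled calmodulin applied in Tris saline Tween buffer holding calcium plus EGTA and DTT.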 Conditions: Cy5-CALM1 binding fluorescence, higher = more signal.
Assay [15] shares this target. Kind of assay: small molecules binding Ca-loaded calmodulin-1 – biochemical, small-molecule microarray, Cy5-labelled CALM1, plus calcium, artefact control for SMM control-protein annotation, profiling panel (AID 1112).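 Note: score merges spot fluorescence with signal to noise from triplicate slides.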 The conditions noted are these: Cy5-CALM1 binding fluorescence, higher = more signal.
Assay [16] is described as follows: probe aWnt5a binding to arrayed compounds – biochemical, biotinylated probe, 635/667 nm fluorescence, primary screen (AID 1113).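 Note: score merges 667 nm fluorescence intensity with signal-to-noise per printed feature.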 The conditions noted are these: small-molecule microarray, higher = more signal.
The nature of assay [17]: probe aShh binding to arrayed compounds – biochemical, biotinylated probe, 635/667 nm fluorescence, primary screen (AID 1114).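 Note: probe is biotin-labelled aShh protein from a stem cell growth factor screen; measures binding of labelled protein to compounds printed on the slide; score merges feature fluorescence at 667 nm with signal-to-noise.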 Conditions: small-molecule microarray, higher = more signal.
Assay [18] is described as follows: probe aNog binding to arrayed compounds – biochemical, biotinylated probe, 635/667 nm fluorescence, primary screen (AID 1115).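 Note: probe is biotinylated aNog protein used at 0.15 µg/mL for 1 h at 4 C; z-score combines 667 nm fluorescence of each spot with its signal to noise.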 The conditions noted are these: small-molecule microarray, higher = more signal.
The target in assay [19] is Torsin-1A-interacting protein 1 (Homo sapiens) (UniProt Q5JTV8). The assay can be described thus: compound microarray binding of lysate hLAP1 – cell lysate, small-molecule microarray, COS7 lysate, 635/667 nm fluorescence, primary screen (AID 1116). The conditions noted are these: 635 nm fluorescence, higher = more signal.
In assay [20] the target is Alpha-bungarotoxin (Bungarus multicinctus) (UniProt P60615). The assay can be described thus: compounds binding labelled alpha-BTX control protein – biochemical, small-molecule microarray, Alexa647 label, 635/667 nm fluorescence, artefact control for SMM control protein annotation, profiling panel (AID 1117). Conditions: alpha-BTX-A647 binding fluorescence, higher = more signal.
Alpha-bungarotoxin (Bungarus multicinctus), sequence (P60615 whole entry, looked up): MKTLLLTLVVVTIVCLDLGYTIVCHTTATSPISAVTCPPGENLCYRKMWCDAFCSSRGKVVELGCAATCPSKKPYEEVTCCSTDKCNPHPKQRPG

Dickkopf-related protein 1 (Homo sapiens), sequence (O94907 whole entry, looked up): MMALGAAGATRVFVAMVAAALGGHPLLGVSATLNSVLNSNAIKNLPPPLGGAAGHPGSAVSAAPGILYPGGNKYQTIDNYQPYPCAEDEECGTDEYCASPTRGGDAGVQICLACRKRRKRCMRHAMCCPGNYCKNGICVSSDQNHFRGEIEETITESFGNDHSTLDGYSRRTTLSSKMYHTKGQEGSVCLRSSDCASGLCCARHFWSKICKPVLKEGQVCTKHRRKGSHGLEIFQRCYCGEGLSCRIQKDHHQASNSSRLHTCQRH
Follistatin-related protein 3 (Homo sapiens), sequence (O95633 whole entry, looked up): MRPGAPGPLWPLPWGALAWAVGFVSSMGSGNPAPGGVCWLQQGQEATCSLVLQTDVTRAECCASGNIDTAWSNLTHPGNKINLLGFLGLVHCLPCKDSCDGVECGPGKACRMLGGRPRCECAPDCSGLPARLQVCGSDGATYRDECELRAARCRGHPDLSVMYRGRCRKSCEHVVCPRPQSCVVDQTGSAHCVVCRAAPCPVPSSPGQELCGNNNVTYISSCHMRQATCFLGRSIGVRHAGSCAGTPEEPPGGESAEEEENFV
Fibroblast growth factor 10 (Homo sapiens), sequence (O15520 whole entry, looked up): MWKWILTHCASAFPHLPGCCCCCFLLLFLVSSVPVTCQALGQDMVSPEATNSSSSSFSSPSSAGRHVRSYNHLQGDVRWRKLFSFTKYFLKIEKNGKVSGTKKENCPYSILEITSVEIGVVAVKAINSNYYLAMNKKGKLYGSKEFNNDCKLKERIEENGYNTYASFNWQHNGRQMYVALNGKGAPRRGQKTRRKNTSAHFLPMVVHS
Left-right determination factor 2 (Homo sapiens), sequence (O00292 whole entry, looked up): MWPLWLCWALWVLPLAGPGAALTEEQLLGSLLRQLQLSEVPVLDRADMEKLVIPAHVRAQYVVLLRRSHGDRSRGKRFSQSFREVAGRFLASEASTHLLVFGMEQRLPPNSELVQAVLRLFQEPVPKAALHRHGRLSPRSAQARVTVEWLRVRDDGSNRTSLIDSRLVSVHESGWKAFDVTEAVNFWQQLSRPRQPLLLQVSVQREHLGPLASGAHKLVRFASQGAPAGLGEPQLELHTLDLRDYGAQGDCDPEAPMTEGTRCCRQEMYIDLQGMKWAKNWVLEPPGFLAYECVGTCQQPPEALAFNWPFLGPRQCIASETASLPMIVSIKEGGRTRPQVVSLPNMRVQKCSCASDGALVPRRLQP
Epidermal growth factor receptor (Homo sapiens), sequence (P00533 whole entry, looked up): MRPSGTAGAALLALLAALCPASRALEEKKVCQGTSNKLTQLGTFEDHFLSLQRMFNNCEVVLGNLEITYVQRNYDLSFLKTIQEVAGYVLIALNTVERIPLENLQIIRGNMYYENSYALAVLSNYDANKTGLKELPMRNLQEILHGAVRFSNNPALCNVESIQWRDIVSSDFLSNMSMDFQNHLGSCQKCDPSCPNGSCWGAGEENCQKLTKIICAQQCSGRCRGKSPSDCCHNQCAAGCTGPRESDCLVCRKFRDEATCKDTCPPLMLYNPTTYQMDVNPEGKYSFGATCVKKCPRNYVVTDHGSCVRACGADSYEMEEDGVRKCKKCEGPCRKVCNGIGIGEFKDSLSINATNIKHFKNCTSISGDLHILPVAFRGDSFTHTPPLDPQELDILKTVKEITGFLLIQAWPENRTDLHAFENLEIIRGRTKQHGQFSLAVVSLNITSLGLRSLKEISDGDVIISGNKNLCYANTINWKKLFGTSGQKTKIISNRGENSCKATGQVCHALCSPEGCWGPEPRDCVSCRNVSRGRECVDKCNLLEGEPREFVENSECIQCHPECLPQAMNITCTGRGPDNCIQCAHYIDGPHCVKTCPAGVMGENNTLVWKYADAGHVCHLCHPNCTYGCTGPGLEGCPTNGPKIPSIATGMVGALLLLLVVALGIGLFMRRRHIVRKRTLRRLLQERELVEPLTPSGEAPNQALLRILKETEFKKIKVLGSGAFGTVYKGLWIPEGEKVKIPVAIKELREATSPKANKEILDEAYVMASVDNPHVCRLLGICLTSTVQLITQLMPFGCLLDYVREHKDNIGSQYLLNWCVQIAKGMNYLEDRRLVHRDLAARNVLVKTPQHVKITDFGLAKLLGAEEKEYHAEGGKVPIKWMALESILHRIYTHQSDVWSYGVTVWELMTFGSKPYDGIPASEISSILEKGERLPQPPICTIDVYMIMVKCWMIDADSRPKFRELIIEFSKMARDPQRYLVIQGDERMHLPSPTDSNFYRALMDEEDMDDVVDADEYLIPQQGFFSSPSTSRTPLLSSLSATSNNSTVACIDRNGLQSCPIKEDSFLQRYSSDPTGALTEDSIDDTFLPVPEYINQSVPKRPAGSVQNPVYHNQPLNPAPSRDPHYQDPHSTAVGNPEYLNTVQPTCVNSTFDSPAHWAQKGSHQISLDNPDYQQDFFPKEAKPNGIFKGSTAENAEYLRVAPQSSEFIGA
Torsin-1A-interacting protein 1 (Homo sapiens), sequence (Q5JTV8 whole entry, looked up): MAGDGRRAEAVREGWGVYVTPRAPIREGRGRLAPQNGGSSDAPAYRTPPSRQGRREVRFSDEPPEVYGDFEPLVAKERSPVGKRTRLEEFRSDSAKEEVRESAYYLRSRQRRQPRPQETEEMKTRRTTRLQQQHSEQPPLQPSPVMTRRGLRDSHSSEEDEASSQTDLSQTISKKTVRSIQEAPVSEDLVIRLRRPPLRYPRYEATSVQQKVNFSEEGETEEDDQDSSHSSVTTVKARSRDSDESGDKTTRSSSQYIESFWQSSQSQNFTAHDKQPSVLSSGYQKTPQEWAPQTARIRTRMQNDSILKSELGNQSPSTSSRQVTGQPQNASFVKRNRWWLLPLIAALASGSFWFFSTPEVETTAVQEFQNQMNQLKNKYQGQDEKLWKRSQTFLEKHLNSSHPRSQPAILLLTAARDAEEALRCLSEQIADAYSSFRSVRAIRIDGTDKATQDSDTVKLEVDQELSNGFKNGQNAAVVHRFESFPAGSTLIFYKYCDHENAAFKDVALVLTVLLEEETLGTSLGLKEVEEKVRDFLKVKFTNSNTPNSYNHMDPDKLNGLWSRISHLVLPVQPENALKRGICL

Regarding `NC(=O)NCC#Cc1ccc2c(c1)[C@]1(C(=O)N2)[C@H](c2ccc(OCCO)cc2)N2[C@H](c3ccccc3)[C@H](c3ccccc3)OC(=O)[C@H]2[C@@H]1C(=O)O`, the composite z-score in assay [1] was 1.05; in [2], 0.151; in assay [3], 0.654; in assay [5] it was -0.808; in assay [6] it was -1.84; in [7], -0.716. For the same compound, the composite z-score was -0.567 in assay [8]; -0.57 in assay [9]; 0.993 in assay [10]; -0.979 in assay [11]; -0.644 in assay [13]; 0.024 in [14]. Also, the composite z-score in [15] was 0.991; in assay [16], -0.122; in assay [17] it was -0.102; in [18], 0.281; in assay [19], 0.561; in assay [20], 2.44. For the same compound, the z-score in assay [4] is -0.708 (inactive); in [12], -0.591.
In the case of `C=CC1c2cc(O)c(OC)cc2CCN1C` (stereo not given), the composite z-score in assay [1] was 0.21; in assay [2], 0.416; in [3], 0.759; in [5], -0.169; in assay [6], -1.24; in [7], -0.534. Moreover, the composite z-score was -0.332 in [8]; -0.26 in [9]; 0.725 in assay [10]; -0.728 in assay [11]; -0.94 in [13]; 0.504 in [14]. Besides, the composite z-score in assay [15] is 1.04; in [16] it was -0.112; in assay [17], -0.243; in [18], -0.348; in assay [19], 0.381; in assay [20], -0.383. The values for the z-score in assay [4] and in assay [12] were 0.978 (inactive) and -1.02, respectively.
`CC(C)N1C(=O)c2ccccc2[C@@H](C(=O)NCC(F)(F)F)[C@@H]1c1ccc(CO)cc1`: the composite z-score in assay [1] is 0.861; in [2], -0.0674; in assay [3], 0.53; in assay [5], -0.746; in assay [6] it was -0.871; in [7], -0.318. The composite z-score was -0.464 in [8]; -0.459 in [9]; 0.935 in [10]; 0.124 in assay [11]; 0.0101 in assay [13]; -0.257 in assay [14]. In addition, the composite z-score in assay [15] was -0.224; in [16], -0.0334; in assay [17], -0.0626; in assay [18], 0.128; in assay [19], 0.287; in assay [20], -0.143. Further, the z-score in assay [4] was 0.655 (inactive); in assay [12], 0.568.
For the compound `C=C1C(=O)C=C2CN(C(=O)c3ccccc3)[C@@](Cc3ccc(OC)cc3)(C(=O)OC)[C@@H]12`, the composite z-score in [1] came out at 1.14; in assay [2] it was 1.18; in assay [3], 1.18; in assay [5] it was 1.38; in [6], 0.681; in assay [7] it was 0.369. Moreover, the composite z-score in assay [8] is 1.37; in assay [9] it was -0.399; in assay [10], 0.516; in [11], 1.43; in assay [13], -0.135; in [14], 2.16. In addition, the composite z-score is 0.311 in [15]; 0.164 in assay [16]; 0.232 in [17]; 2.04 in assay [18]; 1.04 in assay [19]; 1.2 in assay [20]. The z-score in [4] is -2.15 (inactive); in assay [12], -2.72.
Turning to `COc1ccc([Si](C)(C)[C@H]2[C@H](CC(=O)N3Cc4ccccc4C[C@H]3CO)O[C@@]3(C(=O)N(C)c4c(Br)cc(C)cc43)[C@@H]2C)cc1`, the composite z-score was 0.842 in assay [1]; -0.149 in assay [2]; -0.246 in [3]; 1.19 in [5]; 0.332 in assay [6]; 0.552 in assay [7]. Besides, the composite z-score was 1.09 in assay [8]; 0.474 in assay [9]; 0.96 in assay [10]; 1.31 in [11]; 0.205 in assay [13]; 0.0634 in [14]. Moreover, the composite z-score is -0.113 in [15]; -0.102 in assay [16]; -0.164 in assay [17]; -0.238 in assay [18]; 0.656 in assay [19]; 0.803 in assay [20]. Also, the z-score was -1.97 (inactive) in assay [4] and -5.13 in [12].
For `CCOC(=O)C[C@H]1[C@H](OC(=O)c2ccccc2-c2ccccc2)[C@@H](NC(=O)c2ccc3ccccc3c2)c2cc(OCCCO)ccc2N1C(=O)Cc1ccc(OC)cc1`, the composite z-score in [1] was -0.332; in assay [2], 0.29; in assay [3], 0.58; in assay [5], 0.125; in assay [6] it was -0.914; in assay [7] it was -0.201. Also, the composite z-score was -0.517 in assay [8]; 0.225 in [9]; 0.892 in assay [10]; -0.201 in assay [11]; 0.23 in assay [13]; 0.115 in assay [14]. Also, the composite z-score in [15] is 0.0612; in assay [16] it was -0.0643; in assay [17], 0.112; in assay [18], 0.257; in assay [19], -0.0261; in assay [20] it was 0.264. Further, the z-score in assay [4] was -0.897 (inactive); in [12] it was -1.6.
